Records with an inconclusive call do not appear. The source made the active and inactive calls. Unless noted, the rule behind the calls is not given here.

Assay [1] in a line: qHTS profiling for inhibitors of Plasmodium falciparum (3D7) proliferation (AID 743322).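 Note: infected erythrocytes exposed to compound for 72 h before lysis; 100% = DMSO vehicle wells and 0% = 0.29 µM artemisinin.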 The settings on record: P. falciparum 3D7 proliferation; at 28.7 µM (top of the series). The essentials: (§1)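 Erythrocytes infected with P. falciparum (0.3% parasitemia, 2.5% hematocrit) incubated with compounds 72 h at 37 C, 5% CO2. Lysis with saponin/Triton buffer containing SYBR Green I, overnight at room temperature in the dark; DNA fluorescence (485/535 nm) normalised to 0.29 uM artemisinin and DMSO.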
In general terms: In qHTS, concentration-response curves come from the screen itself.

Assay [2] is described as follows: qHTS profiling for inhibitors of Plasmodium falciparum (DD2) proliferation (AID 743323). As to conditions: lower = more inhibition; at 28.7 µM (top of the series). The essentials:
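Parasite proliferation measured via DNA-dye fluorescence, as uninfected erythrocytes lack DNA. Cultures at 0.3% parasitemia and 2.5% hematocrit incubated 72 h with compound; signal scaled between vehicle and 0.29 uM artemisinin wells.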

Assay [3] can be described thus: qHTS profiling for inhibitors of Plasmodium falciparum (HB3) proliferation (AID 743324; active = well fitted curve in the direction sought with a large enough effect; an effect the other way counts as inactive or inconclusive;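 note: 100% = DMSO vehicle wells and 0% = artemisinin-treated control wells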). As to conditions: Plasmodium falciparum HB3 blood-stage proliferation; at 28.7 µM (top of the series). The essentials:
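P. falciparum HB3 grown in erythrocytes (0.3% parasitemia, 2.5% hematocrit final) with compound for 72 h at 37 C, 5% CO2. Parasite DNA detected by SYBR Green after saponin/triton lysis overnight; normalized to 0.29 uM artemisinin and DMSO.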

Assay [4] can be described thus: qHTS profiling of the MIPE4 collection as inhibitors of Plasmodium falciparum (3D7) proliferation (AID 743344).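 Note: scaled between DMSO vehicle wells and 0.29 µM artemisinin as full inhibition.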 The settings on record: P. falciparum 3D7 in erythrocytes, SYBR Green DNA fluorescence, 72 h; at 28.5 µM (top of the series) unless noted. In a few lines: as §1
A short description of assay [5]: qHTS profiling of the MIPE4 collection as inhibitors of Plasmodium falciparum (DD2) proliferation (AID 743345). The settings on record: P. falciparum Dd2 in erythrocytes, SYBR Green DNA, 72 h; at 28.5 µM (top of the series) unless noted. In a few lines:
as §1

Assay [6] in a line: qHTS profiling of the MIPE4 collection as inhibitors of Plasmodium falciparum (DD2) proliferation (Rep 2) (AID 743346). As to conditions: P. falciparum Dd2 in erythrocytes, SYBR Green DNA, 72 h; at 28.5 µM (top of the series) unless noted. In a few lines: as §1
The nature of assay [7]: High-throughput drug toxicity screening in the BPDCN cell line Gen2.2 (AID 1224824).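 Note: cells exposed to compounds for 48 h before reading.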 As to conditions: Gen2.2 BPDCN cells; at 45.8 µM (top of the series) unless noted. The essentials: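 Gen2.2 cells (500/well) in phenol red-free RPMI with 10% FBS were exposed to compounds for 48 h at 37 °C, 5% CO2. Viability was read by CellTiter-Glo luminescence and normalized to DMSO (100%) and 9.2 uM bortezomib (0%).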

Assay [8] is described as follows: High-throughput drug toxicity screening in the BPDCN cell line Cal-1 (AID 1224825). As to conditions: Cal-1 BPDCN cell viability, qHTS; at 45.8 µM (top of the series) unless noted. In a few lines: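 Exponentially growing Cal-1 cells, 500 per well in phenol red-free RPMI with 10% FBS, were exposed to compounds for 48 h at 37 °C, 5% CO2. Viability was read by CellTiter-Glo luminescence and normalised to DMSO (100%) and 9.2 uM bortezomib (0%).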

The nature of assay [9]: qHTS assay for measurement of the activity of small molecule inhibitors on Zika virus induced Caspase-3 activity in human iPSC derived neural progenitor cells (hNPCs) (AID 1224857; active = well fitted curve in the direction sought with a large enough effect; an effect the other way counts as inactive or inconclusive; note: nearly all actives have a fitted effect of over 65% in size; note: potency is the fitted concentration of half-maximal effect). In a few lines:
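Pretreat hNPCs with compound 1 h; infect ZIKV 2 FFU/cell; 6 h 37 C, 5% CO2; Caspase-Glo 3/7, 30 min RT; luminescence; normalize to no-virus and virus-only wells.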

Assay [10] can be described thus: qHTS Screen of the MIPE 4.0 Collection Against Ewings Sarcoma (TC71) (AID 1259253; active = well fitted curve in the direction sought with a large enough effect; an effect the other way counts as inactive or inconclusive; note: nearly all actives have a fitted effect of over 40% in size; note: potency is the fitted concentration of half-maximal effect). The essentials: (§2)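 Compound titrations go onto adherent log-phase cells 4 h after seeding, incubate 48 h at 37C, then CellTiter-Glo luminescence reports viability relative to DMSO and cell-free controls.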
A short description of assay [11]: qHTS profiling of the MIPE4 collection as inhibitors of Plasmodium falciparum (HB3) proliferation (AID 743347).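 Note: plate controls were DMSO vehicle wells for no effect and artemisinin wells for full effect.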 As to conditions: P. falciparum HB3 in erythrocytes, SYBR Green DNA, 72 h; at 28.5 µM (top of the series) unless noted. The essentials:
as §1

The nature of assay [12]: qHTS Screen of the MIPE 4.0 Collection Against Ewings Sarcoma (RDES) (AID 1259252; active = well fitted curve in the direction sought with a large enough effect; an effect the other way counts as inactive or inconclusive; note: nearly all actives have a fitted effect of over 35% in size; note: potency is the fitted concentration of half-maximal effect). In a few lines:
as §2

Assay [13] in a line: qHTS Screen of the MIPE 4.0 Collection Against Ewings Sarcoma (EW8) (AID 1259255; active = well fitted curve in the direction sought with a large enough effect; an effect the other way counts as inactive or inconclusive; note: nearly all actives have a fitted effect of over 35% in size; note: potency is the fitted concentration of half-maximal effect;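 for viability: 100% = DMSO-treated cells and 0% = medium-only wells without cells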). In a few lines: as §2
A short description of assay [14]: qHTS assay for measurement of the activity of small molecule inhibitors on Zika virus induced Caspase-3 activity in human astrocytoma cells (AID 1224859; active = well fitted curve in the direction sought with a large enough effect; an effect the other way counts as inactive or inconclusive;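 note: plate controls were ZIKV-infected untreated cells for no effect and uninfected cells for full effect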). The essentials: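 Human SNB-19 astrocytoma cells in RPMI 1640 with 10% FBS receive compound one hour ahead of Zika virus at 2 FFU/cell. After 6 h infection, caspase-3/7 activity is detected by Caspase-Glo luminescence.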

The nature of assay [15]: qHTS assay for cell viability of the p53RE-bla HCT-116 cell line (AID 743292; active = well fitted curve in the direction sought with a large enough effect; an effect the other way counts as inactive or inconclusive; note: potency is the fitted concentration of half-maximal effect; nearly all actives have a fitted effect of over 55% in size). The essentials: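 Intracellular ATP of p53RE-bla HCT-116 cells measured by luciferase luminescence following 16 h compound incubation at 37 C; DMSO-only wells served as vehicle controls.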
The nature of assay [16]: qHTS Assay for Identifying Gametocytocidal Compounds (AID 743244; active = well fitted curve in the direction sought with a large enough effect; an effect the other way counts as inactive or inconclusive; note: potency is the fitted concentration of half-maximal effect;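 for max response: % is set by controls: 0 for no effect and ±100 for the full control effect; actives lower the fluorescent signal which means gametocytes are killed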). As to conditions: P. falciparum 3D7 stage III-V gametocytes, alamarBlue, 72 h; max response: stronger effect = lower value. The essentials: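 Compounds are pinned into medium, gametocytes (stage III–V, 3D7, 20,000 cells/well) added, and plates held 72 h at 37 °C in 5% CO2. AlamarBlue follows for 24 h before fluorescence reading.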

With `COc1cc(N2CCC(N3CCN(C)CC3)CC2)ccc1Nc1ncc(Cl)c(Nc2ccccc2S(=O)(=O)C(C)C)n1`, in assay [1], the remaining parasite growth % (stronger effect = lower value) was -0.393%. Besides, the activity, percent of control in assay [2] came to 0.218%. Also, the remaining proliferation (% of control), lower = more inhibition in assay [3] is -1.09%. The same compound registered a parasite growth, % of DMSO control in assay [4] of 3.8%. Besides, in [5], the parasite growth remaining, % of DMSO control (lower = more inhibition) came out at 7.75%. This compound showed a parasite growth, % of control (lower = inhibition) in assay [6] of 5.51%. Moreover, the cell viability, % of control (lower = more cytotoxic) in assay [7] came to 5.5%. The viability (% of control) in assay [8] is 2.84%. Moreover, the Potency entry in assay [9] and in assay [10] was “inactive” in each case.

In the case of `O=C(CCN1CCN(C(=O)OCc2cc(Cl)cc(Cl)c2)CC1)c1ccc2[nH]c(=O)oc2c1`, in assay [5], the parasite growth remaining, % of DMSO control (lower = more inhibition) was 103%. The compound further returned a growth, % of control in [11] of 105%. Besides, the cell viability, % of control (lower = more cytotoxic) in [7] stood at 231%. Besides, the viability (% of control) in assay [8] amounted to 115%. The Potency in [9] is 20.9 µM (active). Further, the Potency result in [12], in [10] and in assay [13] was “inactive” each time.

Compound `O=c1cc(-c2cccc3c2Sc2ccccc2S3)oc(N2CCOCC2)c1` yielded a parasite growth, % of DMSO control in [4] of 64.9%. The compound further registered a parasite growth, % of control (lower = inhibition) in [6] of 61.1%. The cell viability, % of control (lower = more cytotoxic) in [7] was 22.3%. Besides, the viability (% of control) in [8] was 35.7%. Also, the Potency entry in assay [9] and in assay [14] was “inactive” each time.

The compound `O=C1NC(=O)C(=Cc2cccc(C(F)(F)F)c2)S1` gave a parasite growth, % of DMSO control in [4] of 88.5%. In addition, in assay [6], the parasite growth, % of control (lower = inhibition) came to 76.4%. The compound further registered a growth, % of control in assay [11] of 96.2%. Besides, in [7], the cell viability, % of control (lower = more cytotoxic) is 128%. The viability (% of control) in [8] worked out at 110%. Besides, the Potency result in assay [9] and in assay [14] was “inactive” each time.

`O=C(O)c1cc(O)c2c(c1)C(=O)c1cccc(O)c1C2=O`: the Potency is 35.5 µM (active) in assay [15] and 38.2 µM (active) in assay [9]. The parasite growth, % of DMSO control in [4] worked out at 62.1% [at 57.5 µM]. In addition, the parasite growth remaining, % of DMSO control (lower = more inhibition) in assay [5] worked out at 73.9% [at 57.5 µM]. The parasite growth, % of control (lower = inhibition) in assay [6] came out at 43.2% [at 57.5 µM]. The same compound yielded a growth, % of control in assay [11] of 44.1% [at 57.5 µM]. Further, in [7], the cell viability, % of control (lower = more cytotoxic) worked out at 168% [at 92.2 µM]. The viability (% of control) in [8] was 124% [at 92.2 µM]. The Potency entry in assay [12] and in [10] was “inactive” in each case.

Turning to `CN(C)C1CCN(C(=O)c2ccc(NC(=O)Nc3nc(N4CCOCC4)nc(N4CCOCC4)n3)cc2)CC1`, the Potency in [16] was 23.5 µM (active); in [10], 0.0743 µM (active). Besides, the remaining parasite growth % (stronger effect = lower value) in assay [1] was found to be 0.246%. For the same compound, the activity, percent of control in assay [2] was 2%. In addition, the remaining proliferation (% of control), lower = more inhibition in assay [3] came out at 2.09%. In [4], this compound returned a parasite growth, % of DMSO control of 5.78%. In addition, in assay [5], the parasite growth remaining, % of DMSO control (lower = more inhibition) turned out to be 7.83%. In assay [6], this compound registered a parasite growth, % of control (lower = inhibition) of 9.5%. Also, the cell viability, % of control (lower = more cytotoxic) in [7] is 6.71%. Besides, the viability (% of control) in assay [8] worked out at 12.5%. For the same compound, in assay [9], the Potency entry was “inactive”.

As to `CC(C)(C)c1cc(C(=O)O)c(NC(=O)Nc2ccc3[nH]ncc3c2)s1`, the max response in assay [16] was 39.1% (inactive). The remaining parasite growth % (stronger effect = lower value) in assay [1] was found to be 97%. The activity, percent of control in assay [2] is 95.5%. Besides, in assay [3], the remaining proliferation (% of control), lower = more inhibition is 70.8%. This compound also registered a parasite growth, % of DMSO control in assay [4] of 74.4%. Further, in assay [6], the parasite growth, % of control (lower = inhibition) was 81.5%. The same compound had a growth, % of control in assay [11] of 69.6%. For the same compound, in assay [7], the cell viability, % of control (lower = more cytotoxic) is 134%. Moreover, the viability (% of control) in assay [8] came to 110%. The Potency result in [9] and in [13] was “inactive” throughout.

Compound `CC(=NNC(=S)N1CCC1)c1ccccn1` gave a parasite growth, % of DMSO control in assay [4] of 5.99%. For the same compound, in assay [5], the parasite growth remaining, % of DMSO control (lower = more inhibition) was 5.88%. In assay [6], this compound registered a parasite growth, % of control (lower = inhibition) of 10.5%. This compound also showed a growth, % of control in assay [11] of 6.19%. Moreover, the cell viability, % of control (lower = more cytotoxic) in assay [7] worked out at 91.1%. Besides, the viability (% of control) in assay [8] worked out at 9.75%. Besides, the results for the Potency in assay [9] and in assay [10] were 16.6 µM (active) and 0.0053 µM (active), respectively.

As for `COc1cc2nc(-c3ccc(N4CCN(C)CC4)cc3)nc(NCCN3CCOCC3)c2cc1OC`, the Potency in assay [16] is 11.8 µM (active); in assay [9], 5.9 µM (active); in assay [12], 0.0166 µM (active); in assay [10], 0.132 µM (active); in assay [13], 0.0332 µM (active). Also, the remaining parasite growth % (stronger effect = lower value) in assay [1] is -1.55%. The activity, percent of control in assay [2] was -0.313%. In assay [3], the remaining proliferation (% of control), lower = more inhibition is -0.898%. The compound also yielded a parasite growth, % of DMSO control in [4] of 5.09%. Besides, in assay [5], the parasite growth remaining, % of DMSO control (lower = more inhibition) stood at 4.83%. The compound also gave a parasite growth, % of control (lower = inhibition) in assay [6] of 12.1%. Further, the growth, % of control in assay [11] is 2.87%. Also, in assay [7], the cell viability, % of control (lower = more cytotoxic) was found to be 1.57%. In addition, the viability (% of control) in [8] stood at 2.25%.

For the origin of these results see PubChem BioAssay (NCATS).
